# HP1b chromo inh: HTS for Inhibitors of HP1-beta Chromodomain Interactions with Methylated Histone Tails. Chromobox protein homolog 1 (Homo sapiens), P83916. AlphaScreen HP1-beta / biotin-H3K9me3 peptide binding. Potency, µM (series often up to 114 µM), actives largely listed as inhibitors. hit rate 0.56% among 390,000; also: nearly all actives have a fitted effect of over 70% in size
# Target sequence (P83916 whole entry, looked up): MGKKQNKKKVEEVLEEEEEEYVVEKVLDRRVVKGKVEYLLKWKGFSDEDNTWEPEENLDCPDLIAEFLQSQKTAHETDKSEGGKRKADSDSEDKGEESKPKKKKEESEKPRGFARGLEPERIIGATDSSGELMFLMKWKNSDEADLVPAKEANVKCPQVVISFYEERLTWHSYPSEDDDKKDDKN
#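 AlphaScreen: HP1-beta (50 nM) preformed 30 min with biotin-H3(1-18)K9me3 peptide (50 nM) in PBS pH 7.4, 0.01% Tween-20. Compound added for 30 min at RT, then streptavidin donor/nickel chelate acceptor beads (10 ug/mL) for 30 min.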
# ALOX12 inh: Primary qHTS assay for inhibitors of human arachidonate 12S-lipoxygenase (ALOX12): Round 2; Potency, µM (series often up to 108 µM), actives largely listed as inhibitors; hit rate 1.1% among 580,000; Polyunsaturated fatty acid lipoxygenase ALOX12 (Homo sapiens), P18054; purified 12hLO, xylenol orange hydroperoxide absorbance; AID 1671190, 2021
#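 Purified human 12hLO at 150 nM in 25 mM Hepes, 0.01% Triton X-100, pH 7.0, preincubated 15 min at room temperature with compound. Reaction started with 40 uM arachidonic acid, 30 min at room temperature. Hydroperoxide measured by Fe-xylenol orange, 573/405 nm absorbance ratio.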
# JMJD2A Tudor inh: qHTS Assay for Inhibitors of JMJD2A-Tudor Domain | AlphaScreen JMJD2A-Tudor / H3K4me3 peptide binding | hit rate 4.4% among 390,000 | AID 504339, 2011 | Potency, µM (series often up to 114 µM), most hits filed as inhibitors | Lysine-specific demethylase 4A (Homo sapiens), O75164; also: nearly all actives have a fitted effect of over 50% in size
# BAZ2B inh: qHTS Assay for Inhibitors of BAZ2B; Bromodomain adjacent to zinc finger domain protein 2B (Homo sapiens), Q9UIF8; AlphaScreen BAZ2B-H3K14Ac peptide displacement; Potency, µM (doses to about 114 µM), most hits filed as inhibitors; hit rate 4.4% among 360,000; AID 504333, 2011; also: nearly all actives have a fitted effect of over 60% in size
#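 BAZ2B 50 nM plus b-H3(5-23)K14Ac 50 nM, PBS pH 7.4/0.01% Tween-20, 30 min RT; compound added (max 110 uM), 30 min RT; streptavidin donor/Ni-chelate acceptor beads 10 ug/mL final, 20 min dark; AlphaScreen read.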
# G9a inh: qHTS Assay for Inhibitors of Histone Lysine Methyltransferase G9a. G9a H3K9 monomethylation, AlphaScreen, 2 h. Potency, µM (titrated, usually from 102 µM), actives largely listed as inhibitors. hit rate 8.8% among 350,000; also: nearly all actives have a fitted effect of over 75% in size
# Target sequence (Q96KQ7 913-1193 limits assumed): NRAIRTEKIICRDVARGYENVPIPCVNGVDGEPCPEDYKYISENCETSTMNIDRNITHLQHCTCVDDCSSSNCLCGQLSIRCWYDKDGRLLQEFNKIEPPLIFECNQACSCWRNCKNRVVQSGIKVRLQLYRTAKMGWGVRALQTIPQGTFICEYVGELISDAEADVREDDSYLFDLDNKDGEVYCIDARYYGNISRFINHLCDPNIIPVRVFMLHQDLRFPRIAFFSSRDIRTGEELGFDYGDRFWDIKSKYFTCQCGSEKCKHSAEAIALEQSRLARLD
#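 AlphaScreen read-out: biotin-H3K9 peptide (500 nM) methylation by 20 nM enzyme with 20 uM SAM, 2 h at room temperature after 15 min compound preincubation; anti-monomethyl H3K9 antibody plus donor/acceptor beads, 10 min dark.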
# Sfp inh: qHTS Assay for Inhibitors of Bacillus subtilis Sfp phosphopantetheinyl transferase (PPTase). 4'-phosphopantetheinyl transferase ffp (Bacillus subtilis), Q9F4F7. AID 1490, 2009. hit rate 3.5% among 310,000. Biochemical Sfp PPTase activity, qHTS. Potency, µM, actives largely listed as inhibitors;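 also: the enzyme is Sfp with the accession as filed and its product quenches rhodamine fluorescence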
#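 Sfp 15 nM + cpd, 15 min RT; start w/ rhodamine-CoA 5 uM, BHQ-2-YbbR 12.5 uM (final); 50 mM Hepes pH 7.6, 10 mM MgCl2, 0.01% NP-40, 0.01% BSA; read 525/598 nm at 0 and 30 min.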
# Numbers stand for hits; . = inactive; ? = inconclusive; / = not tested or not shown; ! = not confirmed by another sample; [ ] = dose if it differs, or a comment. Shown are actives, neighbours in structure and some others; about 8.7% of the full set was active somewhere. Calls follow the shape of the dose curve; as a rule, active = well fitted curve in the direction sought with a large enough effect; inconclusive = small, poorly fitted or top-dose-only effect, or another doubt; inactive = no such curve, though single readings can be large; an effect the other way counts as inactive or inconclusive.
SMILES,HP1b chromo inh,ALOX12 inh,JMJD2A Tudor inh,BAZ2B inh,G9a inh,Sfp inh
CCCc1ccc(C(C)NC(=S)NCc2ccc(F)cc2)cc1 (stereo not drawn),.,31.6µM,.,.,.,.
COc1cc2nc(-c3cc(F)ccc3O)nc(N[C@@H]3CNC[C@@H]3C(C)(C)O)c2cc1OC,/,2.43µM,/,/,/,/
CCCS(=O)(=O)N1CCN(Cc2ccco2)CC1,?,?,?,50µM,14µM,?
Cc1c(C(=O)OCCOc2ccc(Cl)cc2Cl)sc(=S)n1C,/,.,/,/,/,/
Cc1ccc2oc(=O)c(/C=C(\O)c3ccccc3)nc2c1,.,?,.,.,7.9µM,?
CS(=O)(=O)N1CCCC(C(=O)NCc2ccccn2)CCNC(=O)CC1 (stereo not drawn),/,.,/,/,/,/
CCn1c(Cl)c(C=O)s/c1=N\S(=O)(=O)c1ccccc1,.,.,.[11.4 µM],.,44.7µM,?
O=C(O)c1cc(=O)c2ccccc2[nH]1,.,12.6µM!,?,?,10µM!,.
CC(C)NC(=O)N(C1CC1)C1CCOC2(CCN(C(=O)Nc3ccccc3F)CC2)C1 (stereo not drawn),/,.,/,/,/,/
COc1cccc(CC(=O)NC2CCCN(Cc3ccc(Cl)cc3)C2)c1 (stereo not drawn),.,?,.,.,.,.
COc1ccc(/C=C/C(=O)c2cc(Cl)cc(Cl)c2O)c(OC)c1,.,.,.,.,.,.
CC(C)NC(=O)c1cc(=O)[nH]c2ccc(S(=O)(=O)Nc3ccc(F)cc3)cc12,/,.,/,/,/,/
O=C(c1ccc2[nH]c3c(c2c1)CCCC3)N1CCN(c2ccc(F)cc2)CC1,?,.,31.6µM,39.8µM,?,.
CC1=C(C(=O)O)N2C(=O)C(NC(=O)c3ccn(C)n3)C2SC1 (stereo not drawn),.,.,.,?,?,22.4µM
CCOC(=O)COn1c(-c2cccc(Cl)c2)nc2ccc([N+](=O)[O-])cc21,.,?,.,.,50µM,.
O=C1/C(=C/c2cccnc2)SC(=S)N1Cc1ccco1,.,.,?,/,/,/
CC(=O)c1cccc(Nc2nc(=O)c3cccnc3s2)c1,.,.,.,.,50µM,.
NC(=O)[C@@H](Cc1c[nH]c2ccccc12)NC(=O)[C@@H]1C[C@@H](NS(=O)(=O)c2cccs2)CCN1C(=O)[C@@H](O)[C@H](O)C(=O)O,/,.,/,/,/,/
CCOc1nc(SC(C(C)=O)C(=O)Nc2ccccc2)nc(N(C)C)n1 (stereo not drawn),.,.,79µM,.,13µM,.
Cc1ccc2c(c1)c(C1=NC(=S)NC1=O)c(O)n2C,.,.,.,.,40µM,40µM
Cc1ccc(S(=O)(=O)NCC(=O)OCC(=O)N2N=C(c3ccc(Cl)cc3)CC2c2ccco2)cc1C (stereo not drawn),.,.,.,.,.,.
CN(C)c1ccc(-n2cc3c(=O)n(C)c(=O)n(C)c3c2)cc1,?,.,?,35µM,45µM,.
C=CCN1C(=O)S/C(=C\c2cn(CC(=O)OCC)c3ccccc23)C1=O,/,.,/,/,/,/
CN(C)c1ccc(Nc2ncncc2-c2nc(-c3ccccc3)no2)cc1,/,.,/,/,/,/
Cc1ccc(NC(=O)Nc2cn(C)c(=O)c3ccccc23)c(Cl)c1,.,.,.,.,?,/
Cc1cccc(Nc2nnc(SCC(=O)Nc3ncc(C(F)(F)F)cc3Cl)s2)c1C,.,.,.,.,.,.
CCn1c(=O)c(N2CCC(NC(=O)Nc3cccc(C)c3)CC2)nc2ccccc21,/,.,/,/,/,/
O=C(CSc1ccsc1[N+](=O)[O-])N1CCN(c2ccccn2)CC1,.,.,?,?,45µM,.
CC(C)n1cnnc1SCCOc1ccccc1Cl,/,.,/,/,/,/

# Source: PubChem BioAssay (National Center for Advancing Translational Sciences (NCATS))
